Reference: PubChem BioAssay (EPA / NIEHS)
Where “and” joins values, the source holds several entries; their conditions need not be identical. Equal entries are not always repeated. Some structures have more than one record in an assay (separate samples or runs), and their calls can disagree. Calls of active or inactive are those of the source. How the source made its calls: active means hit-call score of the fitted dose curve at least 0.9, where 1 is the maximum; inactive means score below 0.9.

Legend:
[1] = read-out: Interleukin-8 (IL8), CXCL8 (gene 3576); assay: BSK_CASM3C_IL8: BioMAP Diversity Plus: CASM3C Assay for Interleukin-8 (IL8) Biomarker Activity (AID 2283042); details: primary human coronary artery smooth muscle cells; actives raise or lower the signal;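 further: IL-8 protein level quantified by ELISA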
[2] = read-out: Human Leukocyte Antigen - DR isotype (HLADR), HLA-DRA (gene 3122); assay: BSK_CASM3C_HLADR: BioMAP Diversity Plus: CASM3C Assay for Human Leukocyte Antigen - DR isotype (HLADR) Biomarker Activity (AID 2283043); details: primary human coronary artery smooth muscle cells; actives raise or lower the signal;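 further: cell-surface HLA-DR protein level quantified by ELISA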
[3] = read-out: Macrophage colony-stimulating factor (MCSF), CSF1 (gene 1435); assay: BSK_CASM3C_MCSF: BioMAP Diversity Plus: CASM3C Assay for Macrophage colony-stimulating factor (MCSF) Biomarker Activity (AID 2283044); details: primary human coronary artery smooth muscle cells; actives raise or lower the signal;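 further: M-CSF protein amount quantified by ELISA after 24 h exposure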
[4] = read-out: Low-density lipoprotein receptor (LDLR), LDLR (gene 3949); assay: BSK_CASM3C_LDLR: BioMAP Diversity Plus: CASM3C Assay for Low-density lipoprotein receptor (LDLR) Biomarker Activity (AID 2283045); details: primary human coronary artery smooth muscle cells; actives raise or lower the signal;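 further: LDLR protein level on the cell surface quantified by ELISA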
[5] = read-out: Monocyte Chemoattractant Protein-1 (MCP1), CCL2 (gene 6347); assay: BSK_CASM3C_MCP1: BioMAP Diversity Plus: CASM3C Assay for Monocyte Chemoattractant Protein-1 (MCP1) Biomarker Activity (AID 2283046); details: primary human coronary artery smooth muscle cells; actives raise or lower the signal;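 further: MCP-1 level quantified by ELISA 24 h after dosing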
[6] = BSK_CASM3C_Proliferation: Cell Proliferation Assessment in the BioMAP Diversity Plus: CASM3C Assay (AID 2283047); details: primary human coronary artery smooth muscle cells;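 further: sulforhodamine B total protein stain as relative cell number at 560 nm; sub-confluent cells exposed 48 h before staining; fitted both ways against DMSO so gain or loss of cell number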
[7] = read-out: Monokine induced gamma interferon (MIG), CXCL9 (gene 4283); assay: BSK_CASM3C_MIG: BioMAP Diversity Plus: CASM3C Assay for Monokine induced gamma interferon (MIG) Biomarker Activity (AID 2283048); details: primary human coronary artery smooth muscle cells; actives raise or lower the signal;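 further: MIG protein level measured by ELISA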
[8] = read-out: serum amyloid A (SAA), SAA1 (gene 6288); assay: BSK_CASM3C_SAA: BioMAP Diversity Plus: CASM3C Assay for serum amyloid A (SAA) Biomarker Activity (AID 2283049); details: primary human coronary artery smooth muscle cells; actives raise or lower the signal;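 further: SAA protein level quantified by ELISA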
[9] = BSK_CASM3C_SRB: Viability Assessment in the BioMAP Diversity Plus: CASM3C Assay (AID 2283050); details: primary human coronary artery smooth muscle cells;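 further: total protein by SRB staining as cytotoxicity measure in parallel cultures; cells exposed to compound for 24 h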
[10] = read-out: Thrombomodulin, THBD (gene 7056); assay: BSK_CASM3C_Thrombomodulin: BioMAP Diversity Plus: CASM3C Assay for Thrombomodulin Biomarker Activity (AID 2283051); details: primary human coronary artery smooth muscle cells; actives raise or lower the signal;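 further: thrombomodulin protein level measured by ELISA 24 h after dosing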
[11] = read-out: Tissue Factor, F3 (gene 2152); assay: BSK_CASM3C_TissueFactor: BioMAP Diversity Plus: CASM3C Assay for Tissue Factor Biomarker Activity (AID 2283052); details: primary human coronary artery smooth muscle cells; actives raise or lower the signal;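 further: cell surface tissue factor protein level read by ELISA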
[12] = read-out: Interferon-gamma inducible Protein 10 (IP10), CXCL10 (gene 3627); assay: BSK_hDFCGF_IP10: BioMAP Diversity Plus: hDFCGF Assay for Interferon-gamma inducible Protein 10 (IP10) Biomarker Activity (AID 2283053); details: primary human foreskin fibroblasts; actives raise or lower the signal
Summary of the method: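 IP-10 levels, quantified by ELISA, are taken from human foreskin fibroblast cultures 24 h after chemical treatment, with DMSO serving as negative control and baseline for bidirectional analysis.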

[13] = read-out: Urokinase-type plasminogen activator receptor (uPAR), PLAUR (gene 5329); assay: BSK_CASM3C_uPAR: BioMAP Diversity Plus: CASM3C Assay for Urokinase-type plasminogen activator receptor (uPAR) Biomarker Activity (AID 2283054); details: primary human coronary artery smooth muscle cells; actives raise or lower the signal;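 further: cell-surface uPAR protein level quantified by ELISA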
[14] = read-out: Vascular cell adhesion molecule 1 (VCAM1), VCAM1 (gene 7412); assay: BSK_CASM3C_VCAM1: BioMAP Diversity Plus: CASM3C Assay for Vascular cell adhesion molecule 1 (VCAM1) Biomarker Activity (AID 2283055); details: primary human coronary artery smooth muscle cells; actives raise or lower the signal;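 further: VCAM-1 protein level quantified by ELISA on the cells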
[15] = read-out: Collagen III, COL3A1 (gene 1281); assay: BSK_hDFCGF_CollagenIII: BioMAP Diversity Plus: hDFCGF Assay for Collagen III Biomarker Activity (AID 2283056); details: primary human foreskin fibroblasts; actives raise or lower the signal
Summary of the method: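 ELISA readout of Collagen III in human dermal (foreskin) fibroblasts, taken 24 h post-treatment. Gain or loss relative to DMSO vehicle fitted in both directions.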

[16] = read-out: Epidermal growth factor receptor (EGFR), EGFR (gene 1956); assay: BSK_hDFCGF_EGFR: BioMAP Diversity Plus: hDFCGF Assay for Epidermal growth factor receptor (EGFR) Biomarker Activity (AID 2283057); details: primary human foreskin fibroblasts; actives raise or lower the signal
Summary of the method: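 Measured by ELISA: EGFR levels on primary human foreskin fibroblasts 24 h after chemical treatment, analysed relative to DMSO with bidirectional fitting.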

[17] = read-out: Interleukin-8 (IL8), CXCL8 (gene 3576); assay: BSK_hDFCGF_IL8: BioMAP Diversity Plus: hDFCGF Assay for Interleukin-8 (IL8) Biomarker Activity (AID 2283058); details: primary human foreskin fibroblasts; actives raise or lower the signal
Summary of the method: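 IL-8 levels read by ELISA at 24 hours after dosing human skin fibroblast cultures. Parallel SRB staining assessed overt cytotoxicity, and gain or loss of signal was fitted against DMSO control.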

[18] = BSK_hDFCGF_Proliferation: Cell Proliferation Assessment in the BioMAP Diversity Plus: hDFCGF Assay (AID 2283059); details: primary human foreskin fibroblasts;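 further: curves fitted for both rise and fall of signal versus DMSO baseline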
Summary of the method: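 Total protein read at 560 nm after 0.1% SRB staining of TCA-fixed human skin fibroblasts, […]. Activity is fitted in both directions relative to DMSO as baseline.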

[19] = read-out: Macrophage colony-stimulating factor (MCSF), CSF1 (gene 1435); assay: BSK_hDFCGF_MCSF: BioMAP Diversity Plus: hDFCGF Assay for Macrophage colony-stimulating factor (MCSF) Biomarker Activity (AID 2283060); details: primary human foreskin fibroblasts; actives raise or lower the signal
Summary of the method: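 M-CSF levels read by ELISA at 24 h post-dosing in human skin fibroblasts. Parallel cultures stained with SRB assessed cytotoxicity at the same time point; response fitted in both directions against the DMSO baseline.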

[20] = BSK_hDFCGF_SRB: Viability Assessment in the BioMAP Diversity Plus: hDFCGF Assay (AID 2283061); details: primary human foreskin fibroblasts;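 further: cells exposed to compound for 24 h before the read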
Summary of the method: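 Viability was read as total protein: after 10% TCA fixation, wells were stained with 0.1% sulforhodamine B and read at 560 nm. Primary human foreskin fibroblasts were dosed for 24 h, with bidirectional fitting versus DMSO.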

Measured: AC50

Cc1cc(C)c(O)c(C)c1
inactive: all assays above

OCCC(F)(F)C(F)(F)C(F)(F)C(F)(F)C(F)(F)C(F)(F)F
active: [6] 44.3 µM | [12] 52.6 µM | [15] 46.3 µM | [17] 46.4 µM and 57.9 µM | [18] 48.3 µM and 47.4 µM | [19] 54.2 µM | [20] 51.3 µM and 46.8 µM
inactive: [1] | [2] | [3] | [4] | [5] | [6] | [7] | [8] | [9] | [10] | [11] | [12] | [13] | [14] | [15] | [16] | [17] | [18] | [19] | [20]

CC(=O)CC(C)(C)O
inactive: all assays above

Cc1cc(CCN2CCN(c3nsc4ccccc34)CC2)cc2c1NC(=O)CC2(C)C
active: [1] 35.4 µM | [2] 28.5 µM | [3] 36.1 µM | [4] 33.4 µM | [5] 37.1 µM | [6] 29.8 µM | [7] 37.1 µM | [8] 31.5 µM | [9] 36.5 µM | [10] 33.9 µM | [11] 29.6 µM | [12] 11.5 µM | [13] 31.1 µM | [14] 29.4 µM | [15] 9.12 µM | [17] 11.3 µM | [18] 7.83 µM | [19] 10.8 µM | [20] 13.4 µM
inactive: [16]

O=C(OCCOCCOC(=O)c1ccccc1)c1ccccc1
inactive: all assays above
